Screening results from PubChem BioAssay.
The list is not random: actives were taken first. Their share in the collection is about 10%.
RORg inh = qHTS for inhibitors of ROR gamma transcriptional activity | 310,000 compounds, 5.4% hits | Drosophila S2 Gal4-RORgamma UAS-luciferase reporter, 20 h | Potency, µM (series often up to 53.6 µM), for the others: at the highest dose activity change, negative = inhibition, hits mostly inhibitors | AID 2551, 2010; further: on the % scale 0 is the no-effect control and ±100 the full control effect; nearly all actives have a fitted effect of over 60% in size
Target sequence (P51450 whole entry, looked up, the tested form may be a part): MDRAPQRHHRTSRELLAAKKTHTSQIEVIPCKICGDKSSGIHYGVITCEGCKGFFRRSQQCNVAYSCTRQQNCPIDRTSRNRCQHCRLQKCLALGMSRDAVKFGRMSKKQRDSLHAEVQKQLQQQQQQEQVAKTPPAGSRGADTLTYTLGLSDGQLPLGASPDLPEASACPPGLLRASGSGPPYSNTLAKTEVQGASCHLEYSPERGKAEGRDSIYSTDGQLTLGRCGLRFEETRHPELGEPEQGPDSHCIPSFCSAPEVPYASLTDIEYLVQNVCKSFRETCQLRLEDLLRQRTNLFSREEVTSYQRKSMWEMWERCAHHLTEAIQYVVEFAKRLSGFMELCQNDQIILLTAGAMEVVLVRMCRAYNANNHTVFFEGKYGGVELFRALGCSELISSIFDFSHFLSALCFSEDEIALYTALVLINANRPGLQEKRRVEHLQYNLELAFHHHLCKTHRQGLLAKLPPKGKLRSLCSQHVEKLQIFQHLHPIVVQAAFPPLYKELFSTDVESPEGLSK
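Using a luciferase readout, inhibitors were identified by reduced reporter activity in Drosophila cells coexpressing a copper-inducible Gal4–ROR gamma fusion and UAS-driven Photinus luciferase, incubated 20 hr after 700 uM copper sulfate.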
MCF10A rereplic = A quantitative high throughput screen for small molecules that induce DNA re-replication in MCF 10a normal breast cells; MCF 10A DNA re-replication, Hoechst nuclear intensity, 48 h; Potency, µM (series often up to 46.1 µM), without a hit: top-dose activity, positive = re-replication, most hits filed as activators; 350,000 compounds, 2.9% hits; AID 624296, 2012; further: % of control where 0% means no effect; nearly all actives have a fitted effect of over 50% in size
ELG1 DNA repair = qHTS screen for small molecules that inhibit ELG1-dependent DNA repair in human embryonic kidney (HEK293T) cells expressing luciferase-tagged ELG1; HEK293T ELG1-luciferase reporter, luminescence, 16 h; DNA damage induced by 5-fluorouridine; Potency, µM (highest dose often 46.1 µM), without a hit: top-dose activity change, negative = inhibition, actives largely listed as inhibitors; 330,000 compounds, 2.3% hits; further: on the % scale 0 is the no-effect control and ±100 the full control effect; nearly all actives have a fitted effect of over 55% in size
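In this reporter screen, reduction of luminescence relative to DMSO vehicle indicated activity. Compounds and 5-fluorouridine were added together to 2,000 cells per well, incubated for 16 hr at 37 °C, then developed with ONE-Glo.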
SW480 rerep = A quantitative high throughput screen for small molecules that induce DNA re-replication in SW480 colon adenocarcinoma cells; SW480 DNA re-replication, Hoechst DNA content imaging, 48 h; Potency, µM (series often up to 46.1 µM), without a hit: top-dose re-replication activation, hits mostly activators; 340,000 compounds, 1.8% hits; AID 624297, 2012; further: % of control where 0% means no effect; nearly all actives have a fitted effect of over 55% in size
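Readout is total intensity of Hoechst-stained nuclei, excited at 405 nm and collected at 500-530 nm. Compound treatment lasted 48 hr at 37 C in 5% CO2 before staining.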
VP16 counter = VP16 counterscreen qHTS for inhibitors of ROR gamma transcriptional activity; AID 2546, 2010; Potency, µM (top dose mostly 53.6 µM), for the others: top-dose activity, negative = inhibition, most hits filed as inhibitors; Drosophila S2 Gal4-VP16 UAS-luciferase, luminescence, 20 h; 310,000 compounds, 3.5% hits;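 further: Gal4-VP16 expression switched on by copper sulfate through the metallothionein promoter; on the % scale 0 is the no-effect control and ±100 the full control effect; nearly all actives have a fitted effect of over 50% in size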
Active calls of the source: *; ? = inconclusive; · = not tested or not shown; [ ] = remark or other dose. The call rests on the fitted dose curve; in most records, active means well fitted curve in the direction sought with a large enough effect; inconclusive means small, poorly fitted or top-dose-only effect, or another doubt; inactive means no such curve, though single readings can be large; an effect the other way counts as inactive or inconclusive. Potency means the concentration at half of the fitted maximal effect.

SMILES | RORg inh | MCF10A rereplic | ELG1 DNA repair | SW480 rerep | VP16 counter
Nc1c(C(=O)N2CCCC2)sc2nc(-c3ccccc3)ccc12 | 23% | 18µM* | ? | 18µM* | 11%
O=C1CC(Sc2ncccn2)C(=O)N1c1ccccc1C(F)(F)F (stereo unspecified) | 4.5µM* | 8% | -3% | -5% | 7.1µM*
COc1cc(/C=N/n2c(COc3ccccc3)n[nH]c2=S)cc(Br)c1O | -38% | -2% | 9% | -2% | -21%
O=C1c2ccccc2C(=O)N1CCCCN(C(=O)c1cc2ccccc2oc1=O)c1ccc(Cl)cc1 | ? | 0% | 23µM* | -4% | 8%
Clc1ccc(OCc2noc(-c3ccsc3)n2)c(Cl)c1 | 7% | 11% | ? | -5% | 5%
COc1ccc(C(CNC(=O)c2ccc(C)c(S(=O)(=O)Nc3ccccc3OC)c2)N2CCCC2)cc1 (stereo unspecified) | -11% | 2% | -2% | 10% | 10%
C=CCn1c(=O)c2c3c(sc2n2c(Nc4ccccc4)nnc12)CCCC3 | -25% | 2% | 21µM* | -5%[9.22 µM] | 0%
Cc1ccc(/C=N/Nc2nc(C)cc(C)n2)cc1 | 10µM* | 24% | 0% | -147% | 1%
Cc1ccc(N=Cc2cc(Br)cc(Cl)c2O)cc1 | 11µM* | 10% | -4% | -2% | 0%
Cc1ccc(S(=O)(=O)N2CCOCC2)cc1C(=O)OC(C)C(=O)c1ccccc1 (stereo unspecified) | · | 16% | 1% | ? | ·
N#CC1(NC(=O)CN2C(=O)NC(c3ccccc3)(c3ccccc3)C2=O)CCCC1 | · | -4% | 13% | -25% | ·
Cn1c(SCC(=O)NCC2CCCO2)nc2c([nH]c3ccccc32)c1=O (stereo unspecified) | 2% | 3% | ? | -4% | -6%
CC(=O)Nc1ccc(NC(=O)CSc2nnc(NC(=O)c3cccc(F)c3)s2)cc1 | 13µM* | 7% | ? | -16% | ?
Sc1oc(-c2ccccc2)cc1C=Nc1ccccc1 | 13µM* | ? | ? | 13µM* | 18µM*
Cc1oc2c(C)c3oc(=O)c(CCC(=O)NCCN4CCOCC4)c(C)c3cc2c1C | -17% | -5% | -2% | -51% | -15%
CCn1c(COc2ccccc2C)nnc1SCC(=O)CC(=O)Nc1ccccc1OC | 10µM* | ? | -10% | 0% | 13µM*
COc1ccc(NC(=O)/C(C#N)=C\c2ccc(-c3cccc(C(=O)O)c3C)o2)cc1 | 4µM* | 7% | 13% | 0% | ?
O=C(Nc1ccc(S(=O)(=O)N2CCOCC2)cc1)c1ccc(Cl)cc1 | 0% | -5% | ? | -6% | -9%
CCn1c(=O)n(CC)c2cc(N3CCCC3)c(NC(=O)c3ccc(OC)c(Br)c3)cc21 | -27% | ? | 12µM* | -2% | 9%
Cn1cc(Br)c(C(=O)NC(=S)N2CCN(c3ccccn3)CC2)n1 | 4µM* | -1% | -8% | ? | 13µM*
Cc1ccc(C)c(-c2nnc(NC(=O)Cc3ccccc3)o2)c1 | 1µM* | -6% | -27% | 0% | 1.1µM*
O=C(N/N=C/c1cccc([N+](=O)[O-])c1)c1cc(-c2ccc3c(c2)OCO3)n[nH]1 | 2% | 12µM* | 19% | -122% | ?
Cc1cc(C)cc(NC(=O)CN2CCc3cc4c(cc3C2C)OCCCO4)c1 (stereo unspecified) | 13% | 18% | ? | -2% | -14%
CCCC(C)C(=O)Nc1cc(S(=O)(=O)N2CCCCC2)ccc1N1CCOCC1 (stereo unspecified) | · | -2% | 12% | -26% | ·
COc1ccc(O)c(CNn2c(-c3ccc(Br)cc3)nc3ccccc3c2=O)c1 | -2% | -14% | ? | -3% | -6%
SMILES | RORg inh | MCF10A rereplic | ELG1 DNA repair | SW480 rerep | VP16 counter
Cc1ccc(C(=O)NNC(=S)NCC2CCCO2)cc1[N+](=O)[O-] (stereo unspecified) | 5.6µM* | 1% | 7% | 2% | -22%
CCC(=O)NC(c1ccc(OC)c(OC)c1)c1cc(Cl)c2cccnc2c1O (stereo unspecified) | 0% | ? | ? | ? | -4%
CC1CCC2(CC1)C(Nc1cccc(Cl)c1)=NC(=S)N2CC#N (stereo unspecified) | 3.5µM* | 18% | -26% | -3% | 3.2µM*
CCOc1ccc(C(=O)Nc2cc(C)on2)cc1 | ? | 3% | ? | -1% | ?
CNc1nc(N)c([N+](=O)[O-])c(Nc2cccc(Cl)c2)n1 | 28% | -2% | 5% | 4% | 7%
COc1ccccc1NC(=S)N(CCc1nc2cc(C)c(C)cc2[nH]1)Cc1cccnc1 | -11% | -1% | ? | 5% | -5%
NC(=O)CSc1nnc(-c2cc(-c3cccs3)nc3ccccc23)o1 | 7% | ? | ? | ? | -1%
O=C(c1cccc(S(=O)(=O)N2CCCC2)c1)c1nnc(-c2ccncc2)o1 | 8% | 8% | ? | 3% | 4%
COc1ccc(-n2c(=O)c(C)nc3cnc(Nc4ccccc4)nc32)cc1 | 44% | · | · | · | -6%
O=C(Nc1ccc([N+](=O)[O-])cc1)C(Cc1ccccc1)N1C(=O)c2cccc3cccc(c23)C1=O (stereo unspecified) | ? | 12µM* | 6% | 18µM* | -15%
Cc1ccc(S(=O)(=O)NCc2ccccc2)cc1C(=O)N1CCN(S(=O)(=O)c2ccccc2)CC1 | · | 7% | -6% | -5% | ·
Cc1ccc(N2CCN(C(=O)C3CCCN(c4ncnc5c4nc4n5CCCCC4)C3)CC2)c(C)c1 (stereo unspecified) | -5% | 18% | 1% | -21% | -6%
